Where a structure was tested more than once in an assay, its records may differ in their call. Calls of active or inactive are those of the source. Rule for the calls: active = hit-call score of the fitted dose curve at least 0.9, where 1 is the maximum; inactive = score below 0.9.

For orientation: AC50 means the midpoint of the concentration-response curve, whichever way the signal moves.

Read-out in assay [1]: Interleukin-1 alpha (IL1a), IL1A (gene 3552)
As to the kind of experiment: BSK_KF3CT_IL1a: BioMAP Diversity Plus: KF3CT Assay for Interleukin-1 alpha (IL1a) Biomarker Activity (AID 2283070). As to conditions: primary human keratinocytes with fibroblasts; actives raise or lower the signal. The procedure, abridged:
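Primary human keratinocyte plus foreskin fibroblast co-culture, dosed and measured at 24 h in 96-well plates. IL-1a level quantified by ELISA; bidirectional fit relative to DMSO.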

Read-out in assay [2]: TIMP metallopeptidase inhibitor 2 (TIMP2), TIMP2 (gene 7077)
The experiment in a line: BSK_KF3CT_TIMP2: BioMAP Diversity Plus: KF3CT Assay for TIMP metallopeptidase inhibitor 2 (TIMP2) Biomarker Activity (AID 2283071). The following applies: primary human keratinocytes with fibroblasts; actives raise or lower the signal. The method in brief:
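Co-culture of human primary keratinocytes and foreskin fibroblasts, measured 24 h after chemical dosing. TIMP-2 quantified by ELISA and fitted in both directions relative to DMSO. Cytotoxicity checked in parallel cultures by SRB total-protein staining.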

Read-out in assay [3]: C-C motif chemokine 2 (Homo sapiens) (UniProt P13500)
As to the kind of experiment: BSK_KF3CT_MCP1: BioMAP Diversity Plus: KF3CT Assay for Monocyte Chemoattractant Protein 1 (MCP1/CCL2) Biomarker Activity (AID 2283073). The following applies: primary human keratinocytes with fibroblasts; actives raise or lower the signal. The procedure, abridged:
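Human keratinocyte plus foreskin fibroblast primary co-culture exposed to chemical for 24 h. MCP-1 levels measured by ELISA. Bidirectional curve fitting relative to DMSO negative control as baseline.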

Read-out in assay [4]: Matrix Metallopeptidase 9 (MMP9), MMP9 (gene 4318)
As to the kind of experiment: BSK_KF3CT_MMP9: BioMAP Diversity Plus: KF3CT Assay for Matrix Metallopeptidase 9 (MMP9) Biomarker Activity (AID 2283074). As to conditions: primary human keratinocytes with fibroblasts; actives raise or lower the signal. The method in brief:
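Human keratinocyte and foreskin fibroblast co-culture exposed to chemicals for 24 h; MMP9 biomarker measured by ELISA, bidirectional fitting relative to DMSO; cytotoxicity tracked by SRB total protein staining in parallel cultures.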

Read-out in assay [5]: urokinase plasminogen activator (uPA), PLAU (gene 5328)
The experiment in a line: BSK_KF3CT_uPA: BioMAP Diversity Plus: KF3CT Assay for urokinase plasminogen activator (uPA) Biomarker Activity (AID 2283075). As to conditions: primary human keratinocytes with fibroblasts; actives raise or lower the signal. The procedure, abridged:
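Primary human keratinocyte/foreskin fibroblast co-culture exposed to chemical; uPA measured by ELISA at 24 h. Bidirectional fit versus DMSO, with parallel SRB total-protein staining for cytotoxicity.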

Read-out in assay [6]: CD40, CD40 (gene 958)
The experiment in a line: BSK_LPS_CD40: BioMAP Diversity Plus: LPS Assay for CD40 Biomarker Activity (AID 2283076). As to conditions: primary human HUVEC with PBMC; actives raise or lower the signal. The procedure, abridged: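 Primary human umbilical vein endothelial cells co-cultured with peripheral blood mononuclear cells, LPS-stimulated, were dosed with chemical and read 24 h later. CD40 levels were measured by ELISA and fitted bidirectionally against DMSO as negative control and baseline.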

Read-out in assay [7]: E-selectin (Homo sapiens) (UniProt P16581)
The experiment in a line: BSK_LPS_Eselectin: BioMAP Diversity Plus: LPS Assay for Eselectin Biomarker Activity (AID 2283077). The following applies: primary human HUVEC with PBMC; actives raise or lower the signal. The method in brief:
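Human umbilical vein endothelial cells co-cultured with peripheral blood mononuclear cells under LPS stimulation; E-selectin measured by ELISA 24 h after chemical dosing. Activity fitted bidirectionally against DMSO as negative control and baseline.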

Read-out in assay [8]: Interleukin-8 (IL8), CXCL8 (gene 3576)
The experiment in a line: BSK_LPS_IL8: BioMAP Diversity Plus: LPS Assay for Interleukin-8 (IL8) Biomarker Activity (AID 2283078). As to conditions: primary human HUVEC with PBMC; actives raise or lower the signal. The procedure, abridged: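 Human umbilical vein endothelial cells co-cultured with PBMC were stimulated with LPS; IL-8 levels were measured by ELISA 24 h after chemical dosing. Activity was fitted bidirectionally against DMSO as negative control and baseline.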

Assay [9] can be described thus: BSK_LPS_SRB: Viability Assessment in the BioMAP Diversity Plus: LPS Assay (AID 2283079).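 Note: total protein by sulforhodamine B absorbance as a cytotoxicity measure; measured one day after compound addition; fitted in both directions against DMSO so loss or gain of signal counts.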 The following applies: primary human HUVEC with PBMC. The method in brief: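 Human umbilical vein endothelial cells co-cultured with PBMC (LPS system) were dosed for 24 h. Total protein was stained with 0.1% sulforhodamine B after 10% TCA fixation, read at 560 nm, and fitted bidirectionally against DMSO baseline.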

Read-out in assay [10]: Interleukin-1 alpha (IL1a), IL1A (gene 3552)
As to the kind of experiment: BSK_LPS_IL1a: BioMAP Diversity Plus: LPS Assay for Interleukin-1 alpha (IL1a) Biomarker Activity (AID 2283080). As to conditions: primary human HUVEC with PBMC; actives raise or lower the signal. The procedure, abridged:
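Human umbilical vein endothelial cells co-cultured with peripheral blood mononuclear cells were LPS-stimulated and exposed to test chemicals for 24 h. IL-1 alpha was quantified by ELISA, with bidirectional curve fitting against DMSO as the negative control and baseline.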

Read-out in assay [11]: Monocyte Chemoattractant Protein-1 (MCP1), CCL2 (gene 6347)
As to the kind of experiment: BSK_LPS_MCP1: BioMAP Diversity Plus: LPS Assay for Monocyte Chemoattractant Protein-1 (MCP1) Biomarker Activity (AID 2283081). The following applies: primary human HUVEC with PBMC; actives raise or lower the signal. The procedure, abridged:
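HUVEC plus PBMC co-culture (human primary cells, LPS system) exposed to test chemical for 24 h; MCP-1 measured by ELISA. Bidirectional curve fitting against DMSO baseline; parallel SRB total-protein staining flags overt cytotoxicity.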

A short description of assay [12]: BSK_LPS_PGE2: BioMAP Diversity Plus: LPS Assay for Prostaglandin E2 (PGE2) Biomarker Activity (AID 2283082). The following applies: primary human HUVEC with PBMC; actives raise or lower the signal. The method in brief:
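HUVEC plus human PBMC co-culture stimulated with LPS; secreted PGE2 quantified by ELISA 24 h after chemical dosing. Activity fitted bidirectionally against DMSO baseline; parallel SRB staining (0.1% SRB after 10% TCA fixation, 560 nm) flags overt cytotoxicity.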

Read-out in assay [13]: Tissue Factor, F3 (gene 2152)
As to the kind of experiment: BSK_LPS_TissueFactor: BioMAP Diversity Plus: LPS Assay for Tissue Factor Biomarker Activity (AID 2283084). As to conditions: primary human HUVEC with PBMC; actives raise or lower the signal. The procedure, abridged: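 Human umbilical vein endothelial cells co-cultured with peripheral blood mononuclear cells were dosed and stimulated with LPS. Cell-surface CD142 was quantified by ELISA at 24 h. Activity was fitted bidirectionally against DMSO baseline.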

Read-out in assay [14]: Tumor necrosis factor (Homo sapiens) (UniProt P01375)
As to the kind of experiment: BSK_LPS_TNFa: BioMAP Diversity Plus: LPS Assay for Tumour Necrosis Factor alpha (TNFa) Biomarker Activity (AID 2283085).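 For AC50: TNFa protein level quantified by ELISA in the co-culture.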 As to conditions: primary human HUVEC with PBMC; actives raise or lower the signal. The procedure, abridged: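 Human umbilical vein endothelial cells co-cultured with PBMC and stimulated with LPS. TNFa was measured by ELISA 24 h after chemical dosing, fitted bidirectionally relative to DMSO.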

Read-out in assay [15]: Vascular cell adhesion molecule 1 (VCAM1), VCAM1 (gene 7412)
As to the kind of experiment: BSK_LPS_VCAM1: BioMAP Diversity Plus: LPS Assay for Vascular cell adhesion molecule 1 (VCAM1) Biomarker Activity (AID 2283086). As to conditions: primary human HUVEC with PBMC; actives raise or lower the signal. The method in brief: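 Human umbilical vein endothelial cells co-cultured with PBMC and stimulated with LPS; VCAM-1 measured by ELISA 24 h after dosing. Bidirectional curve fitting against DMSO baseline; cytotoxicity tracked in parallel by SRB total-protein staining.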

Read-out in assay [16]: CD38, CD38 (gene 952)
As to the kind of experiment: BSK_SAg_CD38: BioMAP Diversity Plus: SAg Assay for CD38 Biomarker Activity (AID 2283087). The following applies: primary human HUVEC with PBMC; actives raise or lower the signal. The procedure, abridged: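 Human HUVEC plus PBMC co-culture stimulated with superantigen; CD38 measured by ELISA 24 h after chemical dosing. Fluorescence read-out, bidirectional fit against DMSO; cytotoxicity tracked in parallel by SRB and Alamar Blue.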

Read-out in assay [17]: CD40, CD40 (gene 958)
As to the kind of experiment: BSK_SAg_CD40: BioMAP Diversity Plus: SAg Assay for CD40 Biomarker Activity (AID 2283088). The following applies: primary human HUVEC with PBMC; actives raise or lower the signal. The method in brief:
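Human umbilical vein endothelial cells co-cultured with PBMC; CD40 levels measured by ELISA with fluorescence read-out 24 h after chemical dosing. Gain or loss of signal fitted bidirectionally against DMSO baseline.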

Read-out in assay [18]: CD69, CD69 (gene 969)
As to the kind of experiment: BSK_SAg_CD69: BioMAP Diversity Plus: SAg Assay for CD69 Biomarker Activity (AID 2283089). As to conditions: primary human HUVEC with PBMC; actives raise or lower the signal. The procedure, abridged: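 Values derive from bidirectional fitting relative to DMSO vehicle. Cells: umbilical vein endothelium plus peripheral blood mononuclear cells, treated 24 h before fluorescent ELISA for CD69.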

Read-out in assay [19]: Transforming growth factor beta 1 (TGFb1), TGFB1 (gene 7040)
The experiment in a line: BSK_KF3CT_TGFb1: BioMAP Diversity Plus: KF3CT Assay for Transforming growth factor beta 1 (TGFb1) Biomarker Activity (AID 2283072). As to conditions: primary human keratinocytes with fibroblasts; actives raise or lower the signal. The procedure, abridged:
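Human keratinocyte/foreskin fibroblast co-culture; TGF-b1 measured by ELISA 24 h after dosing, fitted bidirectionally versus DMSO. Cytotoxicity checked in parallel cultures by total protein (SRB staining, 560 nm).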

Read-out in assay [20]: Macrophage colony-stimulating factor (MCSF), CSF1 (gene 1435)
The experiment in a line: BSK_LPS_MCSF: BioMAP Diversity Plus: LPS Assay for Macrophage colony-stimulating factor (MCSF) Biomarker Activity (AID 2283083). As to conditions: primary human HUVEC with PBMC; actives raise or lower the signal. The procedure, abridged:
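Human umbilical vein endothelial cells co-cultured with peripheral blood mononuclear cells were exposed to compound for 24 h. M-CSF levels were measured by ELISA, and bidirectional curve fitting used DMSO as the negative control and baseline.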

Tumor necrosis factor (Homo sapiens), sequence (P01375 whole entry, looked up): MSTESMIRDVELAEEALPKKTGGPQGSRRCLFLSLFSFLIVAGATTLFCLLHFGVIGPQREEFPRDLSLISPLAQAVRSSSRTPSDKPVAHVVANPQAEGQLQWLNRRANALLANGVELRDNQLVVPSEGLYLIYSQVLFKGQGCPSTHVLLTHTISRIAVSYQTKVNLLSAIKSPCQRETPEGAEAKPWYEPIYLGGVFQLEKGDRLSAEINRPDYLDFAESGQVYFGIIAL
E-selectin (Homo sapiens), sequence (P16581 whole entry, looked up): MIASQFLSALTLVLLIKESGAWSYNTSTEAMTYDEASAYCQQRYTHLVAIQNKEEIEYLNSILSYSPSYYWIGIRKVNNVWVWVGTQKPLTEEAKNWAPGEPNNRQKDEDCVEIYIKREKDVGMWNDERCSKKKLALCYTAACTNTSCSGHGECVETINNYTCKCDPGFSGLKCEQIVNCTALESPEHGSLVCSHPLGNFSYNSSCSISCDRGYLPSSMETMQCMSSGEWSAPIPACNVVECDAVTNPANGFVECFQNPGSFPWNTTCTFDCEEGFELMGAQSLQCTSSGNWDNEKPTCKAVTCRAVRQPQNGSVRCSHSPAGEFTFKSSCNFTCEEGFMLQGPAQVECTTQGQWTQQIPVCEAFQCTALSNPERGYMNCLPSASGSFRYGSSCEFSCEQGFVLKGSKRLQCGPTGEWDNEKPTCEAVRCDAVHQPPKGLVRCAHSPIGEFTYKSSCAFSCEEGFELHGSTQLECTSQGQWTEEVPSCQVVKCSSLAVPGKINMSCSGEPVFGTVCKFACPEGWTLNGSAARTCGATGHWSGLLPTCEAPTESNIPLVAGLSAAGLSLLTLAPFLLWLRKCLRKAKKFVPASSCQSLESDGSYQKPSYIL

As to `FC(F)(F)C(F)(F)C(F)(F)C(F)(F)C(F)(F)CCI`, the result in assay [1], in assay [2], in [3], in assay [4], in assay [5] and in assay [6] was inactive. Besides, the result in assay [7], in assay [8], in assay [9], in assay [10], in assay [11] and in [12] was inactive. Besides, the result in assay [13], in assay [14], in [15], in assay [16], in assay [17] and in assay [18] was inactive.

`CCCCOCCOCCOC(=O)CCCCC(=O)OCCOCCOCCCC`: the AC50 is 2.19 µM (active) in [1] and 5.67 µM (active) in assay [14]. The outcome in assay [2], in assay [19], in assay [3], in assay [4], in assay [5] and in [6] was inactive. In addition, the outcome in assay [7], in [8], in assay [9], in [10], in [11] and in assay [12] was inactive. Moreover, the outcome in assay [13], in assay [15], in assay [16], in assay [17] and in assay [18] was inactive.

As for `CCc1c(Br)c(Br)c(Br)c(Br)c1Br`, the outcome in assay [1], in assay [2], in assay [19], in assay [3], in assay [4] and in [5] was inactive. Further, the result in assay [6], in [7], in assay [8], in assay [9], in assay [10] and in assay [11] was inactive. Moreover, the outcome in assay [12], in assay [20], in assay [13], in assay [14], in assay [15] and in [17] was inactive. Besides, in assay [18], the result was inactive. For the same molecule, in assay [16], the AC50 is 20 µM (active).

Take `FC(F)(F)C(F)(F)C(F)(F)CI`: the result in assay [1], in assay [2], in [3], in assay [4], in [5] and in assay [6] was inactive. The result in assay [7], in assay [8], in assay [9], in assay [10], in assay [11] and in [12] was inactive. For the same molecule, the result in assay [13], in [14], in assay [15], in assay [16], in [17] and in assay [18] was inactive. For the same molecule, in [8], the half-maximal activity concentration (AC50) is 1.84 µM (active).

On to `FC(F)(F)C(F)(F)C(F)(F)C(F)(F)C(F)(F)C(F)(F)C(F)(F)C(F)(F)F`, for which the outcome in assay [1], in assay [2], in [3], in assay [4], in [5] and in assay [6] was inactive. In addition, the outcome in assay [7], in assay [8], in [9], in assay [10], in [11] and in [12] was inactive. The outcome in assay [20], in assay [13], in assay [14], in assay [15], in assay [16] and in [17] was inactive. Further, in [18], the outcome was inactive.

Turning to `CCCCNc1ccccc1`, the result in [1], in assay [2], in [19], in assay [3], in assay [4] and in assay [5] was inactive. The outcome in assay [6], in [7], in assay [8], in assay [9], in [10] and in assay [11] was inactive. For the same molecule, the result in assay [12], in assay [20], in [13], in assay [14], in assay [15] and in assay [16] was inactive. Moreover, the outcome in assay [17] and in assay [18] was inactive.

These data come from PubChem BioAssay (EPA / NIEHS).
